12-LOX inh – Primary qHTS assay for inhibitors of human arachidonate 12S-lipoxygenase (ALOX12): Round 2; Potency, µM (highest dose often 108 µM), actives largely listed as inhibitors; purified 12hLO, xylenol orange hydroperoxide absorbance; 580,000 tested, 1.1% active; Polyunsaturated fatty acid lipoxygenase ALOX12 (Homo sapiens), P18054
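Purified human 12hLO at 150 nM in 25 mM Hepes, 0.01% Triton X-100, pH 7.0, preincubated 15 min at room temperature with compound. Reaction started with 40 uM arachidonic acid, 30 min at room temperature. Hydroperoxide measured by Fe-xylenol orange, 573/405 nm absorbance ratio.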
GRP78 ERSR act – qHTS for Inducers of the Endoplasmic Reticulum Stress Response (ERSR) in Human Glioma: qHTS; Potency, µM, hits mostly activators; U87-MG GRP78 promoter luciferase reporter, 16 h; 420,000 tested, 0.02% active; further: series mostly up to about 76 µM; nearly all actives have a fitted effect of over 35% in size
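Stably transfected U87-MG glioma cells carrying a GRP78-based luciferase sensor; 16 h compound incubation. Luminescence end-point read 10 min after Bright-Glo addition at room temperature.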
TrxR1 substrate – qHTS Assay for Substrates of Mammalian Selenoprotein Thioredoxin Reductase 1 (TrxR1): qHTS; Thioredoxin reductase 1, cytoplasmic (Rattus norvegicus), O89049; purified TrxR1 substrate turnover, NADPH consumption readout; Potency, µM (doses to about 114 µM); 390,000 tested, 0.01% active; further: nearly all actives have a fitted effect of over 50% in size
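Rat TrxR1, dispensed at 90 nM, was prereduced with 400 uM NADPH (final) for 5 min at ~22 deg C, then incubated with compound 15 min before 400 uM selenite. A first-read NADPH fluorescence drop versus no-compound background flagged substrates.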
Anesthetic bind – qHTS Assay for Identification of Novel General Anesthetics; Ferritin light chain (Equus caballus), P02791; apoferritin/1-aminoanthracene competitive binding, fluorescence; Potency, µM (top dose mostly 77.5 µM), usual class: inhibitors; 350,000 tested, 0.074% active; further: nearly all actives have a fitted effect of over 20% in size
Target sequence (P02791 2-175 limits assumed): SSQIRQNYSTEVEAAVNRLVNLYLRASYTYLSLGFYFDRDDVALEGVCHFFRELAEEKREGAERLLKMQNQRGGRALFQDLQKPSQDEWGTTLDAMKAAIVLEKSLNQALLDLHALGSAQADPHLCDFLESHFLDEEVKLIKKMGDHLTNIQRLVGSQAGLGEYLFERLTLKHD
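In PBS, apoferritin at 10 uM is loaded with 1-AMA from a 50% saturated solution. After 10 min of compound exposure at ambient temperature, reduced 535 nm fluorescence indicates probe displacement.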
TrxR1 inh – qHTS Assay for Inhibitors of Mammalian Selenoprotein Thioredoxin Reductase 1 (TrxR1): qHTS. Thioredoxin reductase 1, cytoplasmic (Rattus norvegicus), O89049. recombinant rTrxR1, NADPH fluorescence consumption, selenite substrate. Potency, µM (top dose mostly 114 µM), hits mostly inhibitors. 390,000 tested, 1% active. AID 588453, 2011; further: nearly all actives have a fitted effect of over 65% in size
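Rat TrxR1 (90 nM in the dispensed reagent) was pre-reduced with 400 uM NADPH for 5 min at room temperature, then incubated with compound for 15 min. After 400 uM selenite was added, NADPH fluorescence (Ex 340/Em 450 nm) was followed for 8 min.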
IDH1 R132H inh – qHTS for Inhibitors of mutant isocitrate dehydrogenase 1 (IDH1): qHTS; Isocitrate dehydrogenase [NADP] cytoplasmic (Homo sapiens), O75874; IDH1-R132H enzyme, NADPH consumption, diaphorase/resazurin fluorescence; Potency, µM (top dose mostly 76.6 µM), usual class: inhibitors; 390,000 tested, 0.093% active; further: nearly all actives have a fitted effect of over 65% in size
Target sequence (O75874 whole entry R132H, stated change not applied): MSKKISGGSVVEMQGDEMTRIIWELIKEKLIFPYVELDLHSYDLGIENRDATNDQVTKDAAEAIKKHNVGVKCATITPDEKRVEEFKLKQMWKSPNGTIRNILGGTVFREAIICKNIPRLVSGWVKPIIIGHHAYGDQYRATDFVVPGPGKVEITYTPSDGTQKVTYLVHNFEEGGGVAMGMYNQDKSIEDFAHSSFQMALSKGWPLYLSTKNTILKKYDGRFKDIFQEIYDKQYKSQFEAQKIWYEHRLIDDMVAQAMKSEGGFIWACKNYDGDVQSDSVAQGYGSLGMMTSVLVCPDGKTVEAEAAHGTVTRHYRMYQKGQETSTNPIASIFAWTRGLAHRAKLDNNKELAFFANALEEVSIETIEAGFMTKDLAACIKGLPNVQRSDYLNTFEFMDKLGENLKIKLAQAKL
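IDH1-R132H (0.5 ug/mL) preincubated 30 min with compound, then NADPH (0.016 mM) and alpha-KG (2 mM) added; 80 min at RT, pH 7.5. Remaining NADPH coupled via diaphorase/resazurin to fluorescence (540/590 nm); concentration-response curves normalized to no-enzyme control.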
Hits are given with their value; . = inactive; ? = inconclusive; / = no result given; [ ] = remark or other dose. This is a sample that favours compounds with a hit; in the whole collection about 1.7% have one here. The call rests on the fitted dose curve; in most records, active means well fitted curve in the direction sought with a large enough effect; inconclusive means small, poorly fitted or top-dose-only effect, or another doubt; inactive means no such curve, though single readings can be large; an effect the other way counts as inactive or inconclusive.

SMILES | 12-LOX inh | GRP78 ERSR act | TrxR1 substrate | Anesthetic bind | TrxR1 inh | IDH1 R132H inh
CCOC(=O)C(=NC1CCS(=O)(=O)C1)NNc1ccccc1Cl (centres undefined) | 12.6µM | . | . | . | . | .
COc1cccc(N(C(=O)c2snc(C(N)=O)c2N)C(C(=O)NCC2CCCO2)c2cccs2)c1 (centres undefined) | . | . | . | . | . | .
CCCCC[C@@H]1C=C(C(=O)O)[C@H](c2ccc(F)cc2)N1S(=O)(=O)c1ccc(C)cc1 | 45µM | . | . | / | . | .
CCC(C)(C)NC(=O)c1ccc(Sc2nncn2C)c([N+](=O)[O-])c1 | . | . | . | . | . | .
CCOC(=O)NC(CNC(=O)c1ccccc1C)CC(C)C (centres undefined) | . | / | / | / | / | /
Cc1ccc(N2C(=O)CS(=O)(=O)C23C(=O)N(Cc2ccccc2F)c2ccccc23)cc1Cl (centres undefined) | . | . | . | . | . | .
C[n+]1c(-c2ccccc2)cc2c(=Cc3ccc([N+](=O)[O-])cc3)c3ccccc3n21 | 16µM | . | .[11.4 µM] | / | .[11.4 µM] | .
COCCCn1cc(CN2CC(N3CCN(Cc4cccc(C)c4)CC3)CS2(=O)=O)nn1 (centres undefined) | 11.2µM | / | / | / | / | /
COc1cc(Cl)cc(C(c2c(C(=O)O)[nH]c3ccccc23)c2c(C(=O)O)[nH]c3ccccc23)c1O | 15.8µM | . | . | . | ? | .
CCOc1ccc(C(=O)NC(=S)Nc2ccc(N3CCC(C)CC3)cc2)cc1[N+](=O)[O-] | . | . | . | . | . | .
Cc1ccc(-c2nnc(C3CN(C(=O)Cc4ccc(F)cc4)CC34CCOCC4)o2)cc1 (centres undefined) | . | / | / | / | / | /
O=S(=O)(c1ccc(NC(=S)N/N=C/c2ccc(O)c(O)c2)cc1)N1CCOCC1 | ? | . | . | . | . | .
FC(F)(F)c1nc(=S)c2ccccc2[nH]1 | 28µM | . | . | . | 4.5µM | .
O=C1NCCCCCCN[C@H]2C[C@H](C(=O)N3CCc4ccccc4C3)C[C@@H]12 | . | / | / | / | / | /
O=C(NNS(=O)(=O)c1ccccc1)c1ccc([N+](=O)[O-])cc1 | . | . | . | . | . | .
CCCCCCCCCCSCCC(=O)O | 40µM | / | / | / | / | /
CCc1ccc(S(=O)(=O)c2nnn3c2nc(Nc2ccc(F)cc2)c2cc(Cl)ccc23)cc1 | . | . | . | . | . | .
CN(C)c1ccc(-c2nccc(NCc3ccccc3)n2)cc1 | ? | . | / | ? | / | /
CCc1ccc(/C=N/NC(=S)NCCc2ccccc2)cc1 | 22.4µM | . | . | . | . | .
Cc1noc(CC2CCOC3(CCN(Cc4ccc(F)cc4F)CC3)C2)n1 (centres undefined) | . | / | / | / | / | /
CO/C=C\C=C/c1nnn(-c2ccc(Cl)cc2)n1 | 35µM | . | . | . | ? | .
COC(=O)[C@@]1(Sc2ccc(OC)cc2)CC(=O)N[C@@H]1c1ccc(OC(C)C)c(OC)c1 | . | / | / | / | / | /
O=C(c1cn[nH]c1-c1ccccc1)N1CCN(S(=O)(=O)c2ccc3c(c2)CCC3)CC1 | . | / | / | / | / | /
CN(C)CCNc1oc(COc2cccc(Cl)c2)nc1C#N | . | . | . | ? | ? | .
Cc1ccc(C(=O)CCNc2ccc(F)c(Cl)c2)o1 | ? | . | . | . | 56µM | .
SMILES | 12-LOX inh | GRP78 ERSR act | TrxR1 substrate | Anesthetic bind | TrxR1 inh | IDH1 R132H inh
CC(C)(C)c1ccc(OCCNC(=S)Nc2ccccc2)cc1 | 45µM | . | . | ? | . | .
COc1cccc(OC)c1OCCCN1CCC(Cc2ccccc2)CC1 | 11µM | . | . | . | . | .
O=C(CCl)N1c2ccccc2SCC1c1ccccc1 (centres undefined) | 20µM | . | . | . | 1.3µM | .
CC(C)(C)c1ccc(Oc2ccc(C#N)c(C#N)c2)cc1 | . | / | / | / | / | /
Oc1ccc(Nc2nc(-c3ccc4ccccc4c3)cs2)cc1 | 18µM | / | / | . | / | /
CCOC(=O)C1CN(S(=O)(=O)c2ccc(C)cc2)c2ccccc2O1 (centres undefined) | . | . | . | . | 3.2µM | .
CCCCOc1ccc(C(=O)CCN2CCCCC2)cc1 | . | . | . | ? | 3.2µM | .
CC1=C(/C=C/C(C)=C/C=C/C(C)=C\C(=O)O)C(C)(C)CCC1 | ? | . | . | ? | 35µM | .
O=C(COc1ccc(S(=O)(=O)N2CCOCC2)cc1)N1CCOCC1 | . | . | . | / | . | .
Cc1ccc(C)c(S(=O)(=O)ON2C(=O)c3ccccc3C2=O)c1 | ? | . | . | . | 3.2µM | .
COc1ccc(C2=C(O)C(=O)N(Cc3ccc(C)cc3)C2c2ccc(F)cc2)cc1 (centres undefined) | 17.8µM | / | / | / | / | /
CC1CC2=C(NC(=S)NC2c2ccccc2F)/C(=C/c2ccccc2F)C1 (centres undefined) | 35µM | . | . | . | . | .
O=C(O)CCc1c2ccc(=O)c(O)c-2oc2c(O)c(O)ccc12 | / | . | . | / | 56µM | /
CCOC(=O)c1ccc(N2C(=O)c3n[nH]c(C)c3C2c2ccc(OC)c(OC)c2)cc1 (centres undefined) | . | . | . | ? | . | .
CCN(Cc1ccccc1)c1ccc(/C=N/NC(=S)NC(C)C)cc1 | 44.7µM | . | .[11.4 µM] | . | .[11.4 µM] | .
CCc1ccccc1N(C(C)=O)c1nc(CSc2nnc(C3CC3)n2C2CC2)cs1 | . | / | / | / | / | /
CN(C)S(=O)(=O)N(CC(=O)NC1CC1)c1ccccc1 | . | / | / | / | / | /
Cc1ccc(/C=C2\CCCC3=C2NC(=S)NC3c2ccc(C)cc2)cc1 (centres undefined) | ? | . | . | . | ? | .
O=C1c2cc(N3CCOCC3)nc(-c3ccccc3F)c2CN1CC1CC1 | . | / | / | / | / | /
Cc1cc(C(=O)NC2CCCN(Cc3ccc(Cl)cc3)C2)c(C)o1 (centres undefined) | 16µM | . | . | . | . | .
COc1ccc(OCCN(C)C(=O)c2ccc3ccccc3n2)cc1 | . | / | / | / | / | /
N#Cc1c(SCC(N)=O)nc2c(c1-c1ccncc1)CCCC2 | . | . | . | . | . | .
COC(=O)c1ccc(CCc2cc(O)c(Br)cc2O)cc1 | ? | . | . | / | 22µM | .
Cc1csc(NC(=O)c2cnc3ccccc3n2)n1 | . | . | . | . | . | .
CCCCCC(C)NC(=O)c1ccc(C)c(C)c1 (centres undefined) | . | / | / | / | / | /
CCc1ccc(Nc2ccc3cc(S(=O)(=O)N4CCCC4)ccc3n2)cc1 | 14.1µM | / | / | / | / | /
Cc1cc(C)nc(SCc2cc(=O)c(OC(=O)c3cc([N+](=O)[O-])ccc3Cl)co2)n1 | ? | . | . | . | . | .
CCN(CC(=O)Nc1c(F)cccc1F)C(=O)CCc1nc2sc3c(c2c(=O)[nH]1)CCCC3 | 14µM | . | . | / | . | .

Source: PubChem BioAssay (National Center for Advancing Translational Sciences (NCATS))
